SMILES strings stand for the structures. “And” between values parts separate entries of the source, which are not always exact repeats. Equal values may be shown once. Results filed as inconclusive are left out. The source made the active and inactive calls. Calls follow the shape of the dose curve; as a rule, active = well fitted inhibition curve with a large enough effect; inconclusive = small, poorly fitted or top-dose-only effect; inactive = flat fitted curve, though single readings scatter.
% is scaled to controls: 0 for no effect and ±100 for the full control effect; potency is read from the fitted curve at half-maximal effect.

In the first assay the test system is HEK293. Briefly: Cytotoxic Profiling of Annotated Libraries Using Quantitative High-Throughput Screening (AID 1296008). Also: nearly all actives have a fitted effect of over 60% in size. To be noted: Five cell lines viability, CellTiter-Glo ATP luminescence, 48-72 h; max response: hits give low values. The gist of the method: (§1)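 Compounds were pin-transferred onto cells and incubated 48 or 72 hr at 37 degree Celsius, 95% humidity. CellTiter-Glo was added, plates sat 10 min at room temperature, then ATP-coupled luminescence was imaged as the viability read-out.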
(In ATP-based viability assays light output follows the ATP content of the culture.)
Turning to `CCCN1CCC(c2cccc(S(C)(=O)=O)c2)CC1`, the max response is -1.41% (inactive).

Turning to `C=CC(C)(O)C(O)CC1C(C)(O)C(O)C(O)C2C(C)(C)CCCC21C` (stereo not given), the max response is -10.3% (inactive).

On to `CCc1cccc(CC)c1NC(=O)c1nn(C)c2c1CCc1cnc(Nc3ccc(C(=O)NC4CCN(C)CC4)cc3OC(F)(F)F)nc1-2`, for which the Potency is 1780 nM (active).

In the case of `C[C@H]1Oc2cc(cnc2N)-c2c(nn(C)c2C#N)CN(C)C(=O)c2ccc(F)cc21`, the max response is -113% (inactive).

Turning to `CC(C)N(CCCCOCC(=O)NS(C)(=O)=O)c1cnc(-c2ccccc2)c(-c2ccccc2)n1`, the compound was called inactive.

Consider `COc1ccc(CC2C(=O)NC(C)C(=O)N(C)C3Cc4ccc(cc4)Oc4cc(ccc4OC4OC(CO)C(O)C(O)C4O)CC(C(=O)NC(C)C(=O)NC(C)C(=O)N2C)N(C)C3=O)cc1` (stereo not given), for which the Potency was 55.1 nM (active).

For the next assay, the system named is HaCat. The assay is described as above. The following applies: Five cell lines viability, CellTiter-Glo ATP luminescence, 48-72 h; max response: hits give low values. The gist of the method: as §1
On to `CCCCCCOc1cc2c(cc1N(C)c1ncc(C(=O)O)cn1)C(C)(C)CCC2(C)C`, for which the call was inactive.

With `CCNCc1nc2c(N)nc3ccccc3c2n1CC(C)(C)O`, the call was inactive.

Turning to `O=C(O)c1ccccc1NCCc1ccccc1`, the outcome was inactive.

As to `CC(C)[C@@H](CS(=O)(=O)C(C)C)N1C(=O)[C@@](C)(CC(=O)O)C[C@H](c2cccc(Cl)c2)[C@H]1c1ccc(Cl)cc1`, the max response was -29% (inactive).

Take `C=C1C[C@@]23CCC4[C@@](C)(CCC[C@@]4(C)C(=O)OC)C2CC[C@@H]1C3` (stereo not given in full): the compound was classed as inactive.

In the case of `CCC(C(=O)O)c1ccc(N2Cc3ccccc3C2=O)cc1` (stereo not given), the compound was classed as inactive.

For `CN1CCN(c2ccc(C(=O)Nc3n[nH]c4ccc(Cc5cc(F)cc(F)c5)cc34)c(NC3CCOCC3)c2)CC1`, the Potency is 18.4 µM (active) and 14.8 µM (active).

For `CCN(Cc1cccnc1)C(=O)CN(c1ccc(OC)nc1)S(=O)(=O)c1ccccc1C`, the call was inactive.

Turning to `COc1ccc(-n2[nH]c(=O)c3[nH]c4cc(Cl)ccc4c(=O)c3c2=O)c(C)c1`, the compound was classed as inactive.

For the compound `CCOCCOC(=O)/C=C/c1ccc(OC)cc1`, the max response is -19.2% (inactive).

For `Cc1ccccc1NC(=O)Nc1ccc(CC(=O)N(C)[C@@H](CC(C)C)C(=O)NCC[C@H](NC(=O)[C@@H]2CCCN2S(=O)(=O)c2cc(Cl)cc(Cl)c2)C(=O)O)cc1`, the compound was classed as inactive.

Regarding `C[C@H]1Oc2cc(cnc2N)-c2c(nn(C)c2C#N)CN(C)C(=O)c2ccc(F)cc21`, the max response is -103% (inactive).

Turning to `CC(C)N(CCCCOCC(=O)NS(C)(=O)=O)c1cnc(-c2ccccc2)c(-c2ccccc2)n1`, the outcome was inactive.

The next assay relates to KB-3-1. The assay is described as above. The following applies: Five cell lines viability, CellTiter-Glo ATP luminescence, 48-72 h; max response: hits give low values. The gist of the method: as §1
Consider `CC(C)(C)c1cc(Br)cc([C@H](CC(=O)O)NC(=O)CNC(=O)c2cc(O)cc(NC3=NCC(O)CN3)c2)c1` (stereo not given in full), for which the max response is 3.01% (inactive).

Consider `Cc1c(NC(=O)c2cc(C(N)=O)nc3cc(F)ccc23)c(C(F)(F)F)nn1Cc1ccc(C#N)cc1`, for which the max response was 4.52% (inactive).

Take `O=C1NC(=O)C(c2cn3c4c(cccc24)CCC3)C1c1c[nH]c2ccccc12` (stereo not given): the Potency was 1300 nM (active).

In the case of `COc1cc2ncnc(N3CCC(Oc4cnc5ccccc5n4)C3)c2cc1OC` (stereo not given), the Potency is 1030 nM (active).

Take `Cc1cnc(Nc2ccc(F)cc2Cl)nc1-c1c[nH]c(C(=O)NC(CO)c2cccc(Cl)c2)c1` (stereo not given): the max response was -9.44% (inactive).

Regarding `Cn1cncc1C(N)(c1ccc(Cl)cc1)c1ccc2c(c1)c(-c1cccc(Cl)c1)cc(=O)n2C` (stereo not given), the Potency is 16400 nM (active).

Take `CN(C)c1ccc2c(c1)OC(N)=C(C#N)C2c1cccc(C(F)(F)F)c1` (stereo not given): the Potency was 291 nM (active).

`c1cc(Nc2cc(C3CC3)[nH]n2)nc(Nc2ccc3nc[nH]c3c2)n1`: the Potency is 1300 nM (active).

Regarding `CCC(C)C(=O)OC1CC(O)C23C4OCC5(C(O)CC2C1(C)C(O)O4)C3C(=O)CC1(C)C(c2ccoc2)CC2OC215` (stereo not given), the Potency was 1780 nM (active).

Take `CC(=O)NC1=NN(C(C)=O)C(C)(c2ccccc2)S1` (stereo not given): the Potency is 5170 nM (active).

Consider `CC1(C)CCC[C@]2(C)[C@H]3CC(=O)O[C@]3(C)CC[C@@H]12`, for which the max response was -11% (inactive).

As to `CC1(C)CC[C@]23CO[C@@]4(CCC5[C@@]6(C)CC[C@H](O[C@@H]7OC[C@H](O[C@@H]8O[C@H](CO)[C@@H](O)[C@H](O)[C@H]8O)[C@H](O)[C@H]7O[C@@H]7O[C@H](CO)[C@@H](O[C@@H]8O[C@H](CO)[C@@H](O)[C@H](O)[C@H]8O)[C@H](O)[C@H]7O)[C@@](C)(CO)C6CC[C@@]5(C)[C@]4(C)C[C@H]2OC2OCC(O)C(O)C2O)C3C1` (stereo not given in full), the max response was -11.5% (inactive).

As to `COc1ccc(Oc2cc(C)c(-c3csc(NC(=O)c4ccncc4)n3)c(C)c2)cc1`, the Potency was 146 nM (active).

For the compound `COc1cc(Nc2nc3c(s2)CCCC3c2ccc(F)cc2)ccc1-n1cnc(C)c1` (stereo not given), the Potency is 18400 nM (active).

Turning to `CN(C)c1nc(NC2CCC(NCCc3ccc(Br)cc3OC(F)(F)F)CC2)nc2ccccc12` (stereo not given), the Potency was 4610 nM (active).

Take `COc1cc2c(NC3CCN(CC4CCCCC4)CC3)nc(N3CCCN(C(C)C)CC3)nc2cc1OCCCN1CCCCC1`: the Potency is 3660 nM (active).

In the case of `CC1(C)CCCC2(C)C(C(=O)O)=CCC12` (stereo not given), the max response is -0.0594% (inactive).

On to `Cc1ccc(NC(=O)c2ccc(CN3CC[C@H](N(C)C)C3)c(C(F)(F)F)c2)cc1Nc1nccc(-c2cncnc2)n1`, for which the max response was -1.65% (inactive).

With `Cc1ccc(C(=O)N(CCCN)C(c2oc3cc(Cl)ccc3c(=O)c2Cc2ccccc2)C(C)C)cc1` (stereo not given), the Potency was 6.5 nM (active).

For `COc1cc2nc(N3CCC(N4CCCCC4)CC3)nc(NC3CCCCCC3)c2cc1OC`, the Potency was 5800 nM (active).

As for `C=C1CC23CC1CCC2C12OC(=O)C(C)(CCC1O)C2C3C(=O)O` (stereo not given), the outcome was inactive.

For the compound `C=CC(=O)Nc1cccc(CN2C(=O)N(c3c(Cl)c(OC)cc(OC)c3Cl)Cc3cnc(NCCCCN(CC)CC)nc32)c1`, the Potency was 18400 nM (active).

As for `CCCN1CCC(c2cccc(S(C)(=O)=O)c2)CC1`, the max response was -3.93% (inactive).

On to `C=CC(C)(O)C(O)CC1C(C)(O)C(O)C(O)C2C(C)(C)CCCC21C` (stereo not given), for which the max response was -10.5% (inactive).

For the compound `CCc1cccc(CC)c1NC(=O)c1nn(C)c2c1CCc1cnc(Nc3ccc(C(=O)NC4CCN(C)CC4)cc3OC(F)(F)F)nc1-2`, the Potency is 5630 nM (active).

`COc1ccc(CC2C(=O)NC(C)C(=O)N(C)C3Cc4ccc(cc4)Oc4cc(ccc4OC4OC(CO)C(O)C(O)C4O)CC(C(=O)NC(C)C(=O)NC(C)C(=O)N2C)N(C)C3=O)cc1` (stereo not given): the Potency is 138 nM (active).

The values are drawn from PubChem BioAssay (NCATS).
